# Experimental data: PubChem BioAssay (Tox21)
# Results filed as inconclusive are left out. A number with no mark means an inactive call. The source made the active and inactive calls. The call rests on the fitted dose curve; in most records, active means well fitted activation curve with a large enough effect in the repeat runs; inconclusive means weak or mixed curves; inactive means flat fitted curve, though single readings scatter.
# Assay: A CellTox Green Cytotoxicity Assay to monitor cytotoxicity in HEK293 cells - 32 hour (AID 1224881); further: nearly all actives have a fitted effect of over 40% in size
# Conditions: CellTox Green fluorescence; series mostly up to 76.8 µM; cytotoxicity increase: at the top concentration
# Text: National Center for Advancing Translational Sciences [NCATS]
# NIH Chemical Genomics Center [NCGC]
# U.S. Environmental Protection Agency [EPA]
# National Institutes of Environmental Health Sciences [NIEHS]
# National Toxicology Program [NTP]
# Cell-based models are critical for drug discovery. Determining the natural cytotoxic effects resulting from test compounds is an essential research activity. A CellTox Green Cytotoxicity Assay to monitor cytotoxicity in real time of continues cell culture during 40 hours of the compound treatment was used to screen Tox21 10K library compounds in Hek293 cells. CellTox Green Cytotoxicity Assay is a nonlytic, homogeneous, biofluorescent method to measure cytotoxicity in cell culture after experimental manipulation. The assay system uses a proprietary asymmetric cyanine dye that is excluded from viable cells but preferentially stains the dead cell's DNA. […] Viable cells produce no appreciable increases in fluorescence. Therefore, the fluorescence signal produced by the binding interaction with dead cell DNA is proportional to cytotoxicity.
# The mixture of Hek293 cell suspension and reagents were dispensed at 600cells/6 ul/well in 1536-well tissue culture treated black solid bottom plates using a Multidrop dispenser. After the assay plates were incubated at a 37 C/5% CO2 incubator for 5 hours, 23 nL of compounds dissolved in DMSO, positive and negative controls was transferred to the assay plate by a pintool work station. The plates were incubated at 37 C for 40 hours. The fluorescence intensity were measured at 0h, 8h, 16h, 24h, 32h and 40h time points using ViewLux plate reader during compound treatment.
# On the % scale 0 is the no-effect control and ±100 the full control effect; potency means the concentration at half of the fitted maximal effect.
Structure (SMILES),cytotoxicity increase,Potency
C=C1C(=C/C=C2\CCC[C@]3(C)[C@@H]([C@H](C)/C=C/[C@@H](O)C4CC4)CC[C@@H]23)C[C@@H](O)C[C@@H]1O,17.1% [at 35.3 µM],–
CCCCC1=NC2(CCCC2)C(=O)N1Cc1ccc(-c2ccccc2-c2nn[nH]n2)cc1,-1.24% [at 35.3 µM],–
CN1Cc2cc(C(=O)N3CCC(C4CCNCC4)CC3)ccc2NC(CC(=O)O)C1=O (stereo not given),0.922% [at 35.3 µM],–
CCOC(=O)NCCOc1ccc(Oc2ccccc2)cc1,0.423%,–
C/C=C(/C(=C/C)c1ccc(OC(C)=O)cc1)c1ccc(OC(C)=O)cc1,-20% [at 35.3 µM],–
O=C1OC(=O)C2C3C=CC(C3)C12 (stereo not given),-11.6%,–
C=C1[C@H]2CC[C@@H]3[C@H]2C(C)(C)CCC[C@]13C,-2.07%,–
CC(=O)c1ccc2c(c1)N(CCCN1CCC(CCO)CC1)c1ccccc1S2,–,23.9 µM (active)
CCN(CC)CCNc1ccc(CNC=O)c2sc3ccc(OC)cc3c(=O)c12,20.7%,–
CCn1cc(C(=O)O)c(=O)c2cnc(N3CCNCC3)nc21,12.3% [at 35.3 µM],–
OC(C#CCN1CCCC1)(c1ccccc1)c1ccccc1,1.41% [at 35.3 µM],–
Cc1cccc(C)c1NC(=O)CN(CC(=O)O)CC(=O)O,-12.4% [at 35.3 µM],–
O=C(O)c1ccccc1Cl,-13.8%,–
O=C1[C@H]2CCCC[C@H]2C(=O)N1CCCCN1CCN(c2nsc3ccccc23)CC1,17.9% [at 35.3 µM],–
CC1(c2ccccc2)OC(C(=O)O)=CC1=O (stereo not given),1.64% [at 35.3 µM],–
CC(=O)c1cccc([N+](=O)[O-])c1,0.623%,–
CCOC(=O)C(F)(F)F,-3.51%,–
NCCCN1CCOCC1,0.157%,–
CCC(C)(C)CC,-6.28%,–
O=[N+]([O-])c1cccc(S(=O)(=O)O)c1,18.5%,–

Structure (SMILES),cytotoxicity increase,Potency
CC[N+](C)(CC)CCOC(=O)C(O)(c1ccccc1)C1CCCCC1 (stereo not given),-7.59% [at 35.3 µM],–
NCC(=O)O,1.64% [at 15.8 µM],–
C[C@@H]1C[C@H]2O[C@@]3(O[C@@H]2C(C)(C)O)[C@H](O)[C@@]2(C)[C@@H]4CC[C@H]5C(C)(C)[C@@H](O[C@@H]6OC[C@@H](O)[C@H](O)[C@H]6O)CC[C@@]56C[C@@]46CC[C@]2(C)[C@@H]13,15.8% [at 35.3 µM],–
O=[N+]([O-])c1ccc2[nH]ncc2c1,1%,–
OC(CN1CCC(Cc2ccc(F)cc2)CC1)c1ccc(Cl)cc1 (stereo not given),–,21.3 µM (active)
Cc1c(N)cccc1[N+](=O)[O-],-8.47%,–
CN1CCC(N(Cc2cccs2)c2ccccc2)CC1,–,21.3 µM (active)
COCC(C)OC(C)=O (stereo not given),11.4%,–
C=CCOc1ccccc1OCC(O)CNC(C)C (stereo not given),-1.85% [at 35.3 µM],–
O=C(O)c1nc(Cl)c(Cl)c(Cl)c1Cl,-7.86%,–
CC(CSC(=O)c1ccccc1)C(=O)N1C[C@@H](Sc2ccccc2)C[C@H]1C(=O)O (stereo not given in full),1.09% [at 15.8 µM],–
N=c1ccn2c(n1)O[C@H]1[C@H](O)[C@@H](CO)O[C@H]12,-8.58%,–
NC(=O)C(c1ccccc1)(c1ccccc1)[C@@H]1CCN(CCc2ccc3c(c2)CCO3)C1,–,21.3 µM (active)
COc1ccc(C)cc1[N+](=O)[O-],-9.67%,–
O=C1CCC(=O)O1,-2.22%,–
Nc1ccc([N+](=O)[O-])c(C(F)(F)F)c1,-9.49% [at 35.3 µM],–
CC(C)C[C@H]1C(=O)N2CCC[C@H]2[C@]2(O)O[C@](NC(=O)[C@@H]3C=C4c5cccc6[nH]c(Br)c(c56)C[C@H]4N(C)C3)(C(C)C)C(=O)N12,-10.4% [at 35.3 µM],–
C[N+](C)(C)CCOC(=O)CCC(=O)OCC[N+](C)(C)C,1.54% [at 35.3 µM],–
CN(C)CCCN1c2ccccc2Sc2ccccc21,4.22% [at 35.3 µM],–
C=C(C)C(=O)OCCO,-10.7%,–
